We go through twelve compounds from ChEMBL document CHEMBL3433997, “St. Jude Leishmania screening dataset” (2016).

In general, inhibition refers to the change of the read-out against control, counted positive when it falls.

Holding throughout (assay type): functional
For assay [1], the target named is Solute carrier family 2, facilitated glucose transporter member 1 (Homo sapiens) (UniProt P11166). Nature of the assay: ST_JUDE_LEISH: Cytotoxicity at 2uM final concentration against transgenic Leishmania Mexicana promastigotes LmGLUT1 that are glucose transport deficient and complemented with the human glucose transporter GLUT1. Activity is measured by DNA content using SYBR green in vitro.
Chain of Solute carrier family 2, facilitated glucose transporter member 1 (Homo sapiens) (P11166 whole entry): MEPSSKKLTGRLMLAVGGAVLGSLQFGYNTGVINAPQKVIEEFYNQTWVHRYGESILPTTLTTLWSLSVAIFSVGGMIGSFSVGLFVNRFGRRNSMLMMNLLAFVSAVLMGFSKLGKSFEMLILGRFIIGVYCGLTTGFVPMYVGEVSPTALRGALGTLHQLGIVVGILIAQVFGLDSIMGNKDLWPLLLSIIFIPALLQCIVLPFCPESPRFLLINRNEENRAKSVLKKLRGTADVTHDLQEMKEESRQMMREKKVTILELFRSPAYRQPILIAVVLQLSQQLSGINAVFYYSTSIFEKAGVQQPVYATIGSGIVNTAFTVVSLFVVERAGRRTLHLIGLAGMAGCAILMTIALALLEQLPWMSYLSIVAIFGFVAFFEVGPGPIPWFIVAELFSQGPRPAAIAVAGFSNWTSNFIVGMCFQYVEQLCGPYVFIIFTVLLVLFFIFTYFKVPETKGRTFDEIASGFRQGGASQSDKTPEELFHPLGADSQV

Assay [2] addresses Hexose transporter 1 (Plasmodium falciparum) (UniProt O97467). The assay is described as follows: ST_JUDE_LEISH: Cytotoxicity at 2uM final concentration against transgenic Leishmania Mexicana promastigotes LmPfHT that are glucose transport deficient and complemented with the Plasmodium falciparum hexose transporter. Activity is measured by DNA content using SYBR green in vitro.

For assay [3], the target named is Glucose transporter (Leishmania mexicana) (UniProt O61059). Nature of the assay: ST_JUDE_LEISH: Cytotoxicity at 2uM final concentration against transgenic Leishmania Mexicana promastigotes LmGT2 that are glucose transport deficient and complemented with the L. Mexicana glucose transporter 2. Activity is measured by DNA content using SYBR green in vitro.

Regarding `CC1(C)N=C(N)N=C(N)N1OCc1cc(Cl)c(CON2C(N)=NC(N)=NC2(C)C)cc1Cl`, the results for the inhibition in assay [1], in assay [2] and in assay [3] were 0.92%, 1% and -2.89%, respectively.

As for `O=c1cc(NCCC2CC=CCN2Cc2ccc(Cl)c(Cl)c2)[nH]c2ccccc12` (stereo unspecified), the inhibition was 1% in assay [1], 0.33% in assay [2] and -0.25% in assay [3].

With `COc1ccc2nccc([C@@H](O)CN3CCC(NS(=O)(=O)c4cc(Br)c(Br)s4)CC3)c2c1`, the figures for the inhibition in assay [1], in assay [2] and in assay [3] were 3.72%, 2.36% and 1.8%, respectively.

With `CN(C)CCc1coc2ccc(C(=O)Nc3ccc(-c4ccc(O)cc4)cc3)cc12`, the inhibition in assay [1] turned out to be 4.69%; in assay [2], 4.41%; in assay [3], 2.77%.

For the compound `CN1CCC(N2CCN(Cc3ccc(-c4cccc(-c5nc6ccccc6[nH]5)c4)cc3)CC2)CC1`, the inhibition in assay [1] was 0.9%; in assay [2], 1.87%; in assay [3] it was 1.93%.

Consider `Cc1cc(F)ccc1-c1nc(NCCCNCCc2ccccc2)nc2c1ccc(=O)n2-c1c(F)cccc1F`, for which the inhibition turned out to be 0.55% in assay [1], 5.5% in assay [2] and 0.76% in assay [3].

With `O=C(Nc1nc2cc(S(=O)(=O)NCCCN3CCOCC3)ccc2n1CCCn1ccnc1)c1ccc(Cl)cc1`, the inhibition was determined as 5.51% in assay [1], 5.43% in assay [2] and 4.2% in assay [3].

Take `C=CCOc1ccccc1CNCC(O)c1cc(Br)cs1` (stereo unspecified): the figures for the inhibition in assay [1], in assay [2] and in assay [3] were 1.55%, 2.37% and 2.43%, respectively.

For `O=C(N[C@@H](Cc1ccccc1)C(=O)NC1CCCc2ccccc21)c1ccc(O)c(-c2cccc(C(F)(F)F)c2)c1` (stereo partly specified), the inhibition in assay [1] is -3.38%; in assay [2] it was -1.1%; in assay [3], -1.61%.

As to `CCOc1ccc(-c2nonc2NC(=O)CC(C)C)cc1OCC`, the inhibition in assay [1] was -0.61%; in assay [2], -0.84%; in assay [3], -1.25%.

Regarding `Cc1cc2nc(-c3ccc(C(=O)NCc4cccc(C(F)(F)F)c4)cc3)[nH]c2cc1C`, the inhibition in assay [1] was -0.3%; in assay [2], -2.94%; in assay [3], -2.9%.

As for `ON=C1CCc2cc(-c3[nH]c(-c4cccc(OCCNCc5ccc(F)cc5)c4)nc3-c3ccncc3)ccc21`, the figures for the inhibition in assay [1], in assay [2] and in assay [3] were 16.7%, 9.15% and 10.8%, respectively.
